Assay results from the supplement of paper PMC10849652.
Of roughly 7,900 targets only a part is listed; those with a hit were picked by preference. About 0.6% of all pairs of compound and target were hits. Values without a mark were called inactive.

Legend:
Assay in all cases: log2 fold change, soluble protein after heating vs DMSO (PISA); higher = thermal stabilisation; K562 cells, 10 uM, 30 min; active = over 0.2 and 3.5 SD of the protein, either way, in both replicates (recomputed)
[1] = compound: CC1=C(C=C(C=C1)NC(=O)C2=CC(=CC=C2)C(C)(C)C#N)NC3=CC4=C(C=C3)N=CN(C4=O)C
How it was run: (§1)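 Soluble protein was defined as the supernatant after 21,000xg for 90 min. It came from K562 cells at 2×10^6 cells/mL given 10 μM compound for 30 min, heated in aliquots for 3 min across 48°C-58°C, pooled, and extracted in PBS with 0.5% NP-40 at 4°C, and was quantified by TMTpro 16plex LC-MS/MS with equalised channel sums. Thermal stability against control samples, from duplicates, is reported as log2 fold change.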

[2] = compound: CC1=C(C=C(C=C1)NC(=O)C2=CC(=CC=C2)N(C)C)NC(=O)C3=CC=C(C=C3)O
How it was run: as §1

[3] = compound: CC1=CC=C(C=C1)SC2=C3C=C(SC3=CN=C2)C(=O)N
How it was run: as §1

[4] = compound: CCCCN(Cc1ccc(C(=O)NO)cc1)C(=O)Nc1ccccc1 [Nexturastat A]
How it was run: as §1

[5] = compound: CCCS(=O)(=O)Nc1ccc(F)c(C(=O)c2c[nH]c3ncc(-c4ccc(Cl)cc4)cc23)c1F [vemurafenib]
How it was run: as §1

[6] = compound: CCCS(=O)(=O)Nc1ccc(F)c(C(=O)c2c[nH]c3ncc(Cl)cc23)c1F
How it was run: as §1

[7] = compound: CCCc1cc(C)[nH]c(=O)c1CNC(=O)c1cc(-c2ccnc(N3CCN(C)CC3)c2)cc2c1cnn2C(C)C
How it was run: as §1

[8] = compound: CCN(CC)Cc1ccc2cc(COC(=O)Nc3ccc(C(=O)NO)cc3)ccc2c1 [givinostat]
How it was run: as §1

[9] = compound: CCN(CCCOc1ccc2c(Nc3cc(CC(=O)Nc4cccc(F)c4)[nH]n3)ncnc2c1)CCOP(=O)(O)O [barasertib]
How it was run: as §1

[10] = compound: CC1=NC(=CC=C1)C2=C(N=C(N2)C(C)(C)C)C3=CC4=NC=CN=C4C=C3
How it was run: as §1

Chain of UniProt Q9Y2H1 (Q9Y2H1 whole entry, looked up): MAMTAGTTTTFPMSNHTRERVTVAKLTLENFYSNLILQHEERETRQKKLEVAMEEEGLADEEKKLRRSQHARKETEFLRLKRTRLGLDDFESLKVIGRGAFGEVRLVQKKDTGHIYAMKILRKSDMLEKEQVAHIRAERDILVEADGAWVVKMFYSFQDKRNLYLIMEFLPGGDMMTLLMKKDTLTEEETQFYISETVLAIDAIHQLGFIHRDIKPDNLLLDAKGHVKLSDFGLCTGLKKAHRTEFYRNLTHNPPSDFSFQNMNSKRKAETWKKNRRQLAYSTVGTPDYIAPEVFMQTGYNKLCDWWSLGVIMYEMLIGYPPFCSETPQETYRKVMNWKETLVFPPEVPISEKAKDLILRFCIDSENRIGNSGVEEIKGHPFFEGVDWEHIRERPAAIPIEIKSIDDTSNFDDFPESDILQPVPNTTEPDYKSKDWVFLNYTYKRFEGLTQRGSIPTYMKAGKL
Chain of UniProt Q08AE8 (Q08AE8 whole entry, looked up): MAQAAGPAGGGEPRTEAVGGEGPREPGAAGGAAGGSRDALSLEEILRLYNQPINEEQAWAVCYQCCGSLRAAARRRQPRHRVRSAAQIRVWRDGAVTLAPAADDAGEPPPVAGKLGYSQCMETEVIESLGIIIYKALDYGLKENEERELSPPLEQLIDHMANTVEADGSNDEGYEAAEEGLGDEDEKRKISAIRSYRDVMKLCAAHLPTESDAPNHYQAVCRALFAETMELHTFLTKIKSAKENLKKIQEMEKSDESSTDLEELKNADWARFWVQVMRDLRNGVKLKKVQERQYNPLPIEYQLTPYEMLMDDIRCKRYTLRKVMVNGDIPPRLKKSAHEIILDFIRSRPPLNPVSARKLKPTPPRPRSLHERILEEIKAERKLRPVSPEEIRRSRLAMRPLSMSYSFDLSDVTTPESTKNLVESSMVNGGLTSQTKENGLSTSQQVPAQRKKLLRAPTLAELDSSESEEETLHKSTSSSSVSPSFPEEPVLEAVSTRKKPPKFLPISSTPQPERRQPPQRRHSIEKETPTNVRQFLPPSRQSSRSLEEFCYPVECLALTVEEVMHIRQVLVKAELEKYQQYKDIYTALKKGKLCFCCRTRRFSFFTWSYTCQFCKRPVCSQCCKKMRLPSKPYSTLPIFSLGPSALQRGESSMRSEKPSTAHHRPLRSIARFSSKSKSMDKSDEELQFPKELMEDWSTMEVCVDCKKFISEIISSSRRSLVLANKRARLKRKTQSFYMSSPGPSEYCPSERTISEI
Chain of UniProt Q8N9U0 (Q8N9U0 whole entry, looked up): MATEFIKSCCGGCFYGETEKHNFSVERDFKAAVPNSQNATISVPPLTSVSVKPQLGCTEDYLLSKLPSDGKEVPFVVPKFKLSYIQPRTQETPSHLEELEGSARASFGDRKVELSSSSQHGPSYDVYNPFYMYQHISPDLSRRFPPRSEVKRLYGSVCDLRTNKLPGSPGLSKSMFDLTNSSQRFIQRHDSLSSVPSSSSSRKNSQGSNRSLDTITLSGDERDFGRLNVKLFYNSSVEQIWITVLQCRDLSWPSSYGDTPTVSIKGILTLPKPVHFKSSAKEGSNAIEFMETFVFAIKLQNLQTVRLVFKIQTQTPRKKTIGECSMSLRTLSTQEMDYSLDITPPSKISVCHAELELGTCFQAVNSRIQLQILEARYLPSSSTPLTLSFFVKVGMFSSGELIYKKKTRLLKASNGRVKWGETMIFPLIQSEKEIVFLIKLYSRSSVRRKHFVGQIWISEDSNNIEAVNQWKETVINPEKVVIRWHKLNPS
Chain of UniProt O60749 (O60749 whole entry, looked up): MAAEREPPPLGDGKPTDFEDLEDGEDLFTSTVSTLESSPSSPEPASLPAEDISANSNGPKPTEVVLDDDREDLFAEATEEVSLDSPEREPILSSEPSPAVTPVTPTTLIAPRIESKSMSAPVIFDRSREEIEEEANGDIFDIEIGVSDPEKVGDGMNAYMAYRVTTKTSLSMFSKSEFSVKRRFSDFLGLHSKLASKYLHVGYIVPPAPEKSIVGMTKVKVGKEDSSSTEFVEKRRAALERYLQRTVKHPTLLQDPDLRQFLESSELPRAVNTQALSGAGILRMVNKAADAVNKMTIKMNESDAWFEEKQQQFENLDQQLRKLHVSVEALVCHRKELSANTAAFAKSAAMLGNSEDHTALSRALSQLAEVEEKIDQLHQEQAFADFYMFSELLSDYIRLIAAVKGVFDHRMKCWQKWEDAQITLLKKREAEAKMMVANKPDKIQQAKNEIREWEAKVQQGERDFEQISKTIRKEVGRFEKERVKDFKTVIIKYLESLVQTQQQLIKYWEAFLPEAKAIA
Chain of UniProt Q8IWA5 (Q8IWA5 whole entry, looked up): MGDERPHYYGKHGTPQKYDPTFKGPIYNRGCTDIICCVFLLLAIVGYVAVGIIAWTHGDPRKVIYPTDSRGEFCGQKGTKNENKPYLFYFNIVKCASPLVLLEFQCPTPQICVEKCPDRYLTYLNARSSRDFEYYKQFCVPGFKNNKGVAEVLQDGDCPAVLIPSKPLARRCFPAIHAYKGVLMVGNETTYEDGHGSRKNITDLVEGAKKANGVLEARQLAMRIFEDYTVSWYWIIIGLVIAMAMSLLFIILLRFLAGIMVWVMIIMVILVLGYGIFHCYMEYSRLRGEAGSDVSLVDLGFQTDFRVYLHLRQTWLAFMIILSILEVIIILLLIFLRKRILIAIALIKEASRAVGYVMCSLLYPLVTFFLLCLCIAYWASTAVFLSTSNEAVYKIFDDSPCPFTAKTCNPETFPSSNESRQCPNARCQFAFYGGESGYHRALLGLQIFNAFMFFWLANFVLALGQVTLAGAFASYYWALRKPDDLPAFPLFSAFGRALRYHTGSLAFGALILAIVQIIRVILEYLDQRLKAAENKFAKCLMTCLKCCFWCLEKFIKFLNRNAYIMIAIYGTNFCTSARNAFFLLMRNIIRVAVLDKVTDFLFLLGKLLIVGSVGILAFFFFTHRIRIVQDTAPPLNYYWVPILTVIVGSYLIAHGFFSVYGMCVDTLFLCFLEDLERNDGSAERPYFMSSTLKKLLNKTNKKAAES
Chain of UniProt Q13247 (Q13247 whole entry, looked up): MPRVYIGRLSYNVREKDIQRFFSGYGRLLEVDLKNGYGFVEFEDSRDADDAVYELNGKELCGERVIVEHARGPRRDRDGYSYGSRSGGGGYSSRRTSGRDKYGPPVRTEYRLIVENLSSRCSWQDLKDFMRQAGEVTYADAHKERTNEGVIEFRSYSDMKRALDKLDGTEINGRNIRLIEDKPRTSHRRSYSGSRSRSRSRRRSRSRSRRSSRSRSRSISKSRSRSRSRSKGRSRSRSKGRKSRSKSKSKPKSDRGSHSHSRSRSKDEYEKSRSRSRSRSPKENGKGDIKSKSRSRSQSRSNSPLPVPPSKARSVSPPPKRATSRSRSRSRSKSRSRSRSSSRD
Chain of UniProt P78383 (P78383 whole entry, looked up): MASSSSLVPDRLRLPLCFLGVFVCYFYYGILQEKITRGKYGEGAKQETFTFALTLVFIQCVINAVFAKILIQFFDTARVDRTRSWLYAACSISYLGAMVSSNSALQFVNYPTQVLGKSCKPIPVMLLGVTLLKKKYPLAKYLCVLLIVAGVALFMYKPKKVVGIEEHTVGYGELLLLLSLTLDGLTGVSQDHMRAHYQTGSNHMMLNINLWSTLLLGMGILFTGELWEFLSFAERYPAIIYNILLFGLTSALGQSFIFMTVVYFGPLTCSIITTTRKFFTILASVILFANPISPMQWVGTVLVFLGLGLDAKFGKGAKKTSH
Chain of UniProt P53597 (P53597 whole entry, looked up): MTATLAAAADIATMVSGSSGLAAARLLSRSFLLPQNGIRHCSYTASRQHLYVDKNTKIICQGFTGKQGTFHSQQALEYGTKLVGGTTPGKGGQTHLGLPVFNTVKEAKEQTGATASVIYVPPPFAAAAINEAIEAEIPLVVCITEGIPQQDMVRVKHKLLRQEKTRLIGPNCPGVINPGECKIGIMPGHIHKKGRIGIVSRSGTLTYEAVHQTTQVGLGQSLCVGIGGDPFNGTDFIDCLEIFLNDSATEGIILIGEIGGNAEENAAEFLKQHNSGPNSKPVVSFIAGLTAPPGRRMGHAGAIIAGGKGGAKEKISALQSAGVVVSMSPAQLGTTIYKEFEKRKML
Chain of UniProt Q6J4K2 (Q6J4K2 whole entry, looked up): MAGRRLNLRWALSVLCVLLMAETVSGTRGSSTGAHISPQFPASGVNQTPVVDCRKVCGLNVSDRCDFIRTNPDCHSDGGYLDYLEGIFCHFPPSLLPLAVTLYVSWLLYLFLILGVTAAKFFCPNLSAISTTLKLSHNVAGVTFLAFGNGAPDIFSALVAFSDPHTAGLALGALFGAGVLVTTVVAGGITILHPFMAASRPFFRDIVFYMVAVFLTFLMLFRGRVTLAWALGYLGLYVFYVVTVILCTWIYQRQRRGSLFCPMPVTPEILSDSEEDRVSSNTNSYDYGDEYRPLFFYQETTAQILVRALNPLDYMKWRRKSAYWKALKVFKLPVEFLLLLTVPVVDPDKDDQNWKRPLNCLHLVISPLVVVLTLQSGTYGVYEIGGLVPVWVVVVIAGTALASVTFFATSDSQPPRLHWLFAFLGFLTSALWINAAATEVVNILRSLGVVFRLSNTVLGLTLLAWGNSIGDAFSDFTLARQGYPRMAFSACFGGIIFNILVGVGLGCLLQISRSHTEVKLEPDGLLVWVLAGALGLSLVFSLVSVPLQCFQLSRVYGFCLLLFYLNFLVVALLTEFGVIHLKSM
Chain of UniProt Q9H4I9 (Q9H4I9 whole entry, looked up): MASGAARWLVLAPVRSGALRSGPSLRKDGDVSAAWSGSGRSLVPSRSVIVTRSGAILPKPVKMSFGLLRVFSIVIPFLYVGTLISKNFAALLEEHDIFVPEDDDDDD
Chain of UniProt Q969S0 (Q969S0 whole entry, looked up): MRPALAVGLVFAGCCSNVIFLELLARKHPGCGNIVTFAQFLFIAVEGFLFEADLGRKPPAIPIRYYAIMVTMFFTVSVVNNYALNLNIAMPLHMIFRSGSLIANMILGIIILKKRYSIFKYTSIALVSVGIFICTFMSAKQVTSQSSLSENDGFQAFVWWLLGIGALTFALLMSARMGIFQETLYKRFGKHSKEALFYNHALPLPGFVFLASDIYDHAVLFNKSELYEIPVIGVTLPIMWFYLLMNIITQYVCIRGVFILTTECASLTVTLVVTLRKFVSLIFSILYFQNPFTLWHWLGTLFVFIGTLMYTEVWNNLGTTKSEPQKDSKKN

Row | Target | log2 fold change [1] | log2 fold change [2] | log2 fold change [3] | log2 fold change [4] | log2 fold change [5] | log2 fold change [6] | log2 fold change [7] | log2 fold change [8] | log2 fold change [9] | log2 fold change [10]
1 | TMBIM1 (UniProt Q969X1) | 0.113 | -0.055 | 0.09 | -0.02 | -0.132 | 0.185 | -0.134 | 0.004 | -0.057 | 
2 | STEAP3 isoform 2 (UniProt Q658P3) | -0.009 | 0.015 | 0.008 | -0.05 | -0.027 | 0.007 | -0.025 | 0.005 | -0.004 | -0.003
3 | SUCLG1 (UniProt P53597) | -0.02 | -0.008 | -0.001 | -0.032 | 0.009 | 0 | -0.006 | -0.102 | 0.019 | 0.025
4 | TM7SF3 (UniProt Q9NS93) | -0.033 | -0.054 | 0.005 |  |  | -0.019 | -0.027 | 0.06 | 0.045 | 0.017
5 | TIMM10B (UniProt Q9Y5J6) | -0.053 | -0.075 | 0.018 | -0.05 | 0.073 | -0.077 | -0.057 | 0.061 | 0.067 | 
6 | SMARCA5 (UniProt O60264) | 0.042 | -0.041 | 0.038 | 0.107 | 0.085 | 0.129 | 0.032 | 0.149 | 0.109 | 0.014
7 | SSBP4 (UniProt Q9BWG4) | 0.056 | -0.017 | -0.133 |  |  | 0.021 | -0.036 | -0.042 | 0.053 | 0.003
8 | SRCAP (UniProt Q6ZRS2) | -0.177 | -0.286 | 0.058 |  | 0.278 | 0.082 | -0.02 | -0.041 | 0.026 | 0.036
9 | SLC35F6 (UniProt Q8N357) | -0.041 | -0.166 | 0.001 | -0.065 | -0.168 | -0.055 | -0.066 | 0.129 | 0.045 | 
10 | SYK (UniProt P43405) |  | 0.015 | -0.025 | 0.901 (active) | -0.097 | -0.058 |  | 0.307 | -0.094 | -0.386
11 | TATDN2 (UniProt Q93075) | -0.256 |  | 0.048 | 0.092 | 0.168 | 0.019 |  | -0.004 | 0.126 | -0.07
12 | TBP (UniProt P20226) |  | -0.04 | -0.056 | 0.163 | 0.02 | -0.026 | -0.154 |  | -0.067 | -0.071
13 | SPIN4 (UniProt Q56A73) |  |  |  |  |  |  |  | -0.245 |  | -0.601
14 | SP2 (UniProt Q02086) | -0.032 |  |  |  |  |  |  |  |  | -0.122
15 | TDP1 (UniProt Q9NUW8) |  |  |  |  |  |  |  | 0.112 |  | 
16 | SSBP4 (UniProt U3KPY3) |  |  |  |  | -0.095 |  | -0.028 |  |  | 
17 | SREBF1 isoform 4 (UniProt P36956) |  |  |  | 0.063 |  |  | -0.932 (active) | 0.051 | -0.071 | 0.035
18 | TC2N (UniProt Q8N9U0) |  | 0.077 |  |  | 0.063 |  | -0.098 |  |  | 
19 | STK11IP (UniProt Q8N1F8) | 0.095 |  | 0.038 | 0.118 | -0.159 | 0.061 | 0.063 | -0.017 | 0.008 | -0.071
20 | SRSF6 (UniProt Q13247) | -0.012 |  | -0.16 | 0.248 | -0.024 | -0.058 | 0.104 | 0.019 | -0.059 | 0.126
21 | TEX30 (UniProt Q5JUR7) |  | -0.182 | 0.047 | 0.009 | 0.138 | 0.037 | -0.119 | -0.146 | 0.019 | -0.062
22 | SMARCB1 (UniProt Q12824) | 0.188 |  |  |  | 0.065 |  |  |  |  | 0.101
23 | TCOF1 isoform 3 (UniProt Q13428) | -0.051 | 0.262 |  | -0.429 |  |  |  | 0.047 |  | 
24 | SMPD4 isoform 2 (UniProt Q9NXE4) |  |  | 0.162 |  | -0.301 | 0.099 | -0.035 |  | 0.034 | -0.023

Row | Target | log2 fold change [1] | log2 fold change [2] | log2 fold change [3] | log2 fold change [4] | log2 fold change [5] | log2 fold change [6] | log2 fold change [7] | log2 fold change [8] | log2 fold change [9] | log2 fold change [10]
25 | SMDT1 (UniProt Q9H4I9) | 0.137 |  |  | -0.015 | 0.037 |  | -0.127 |  | -0.021 | 0.033
26 | SLC35B1 isoform 2 (UniProt P78383) | 0.165 | -0.109 |  | 0.072 | 0.267 |  | -0.221 | 0.069 | -0.055 | 0.054
27 | SUPT5H isoform 2 (UniProt O00267) |  |  |  |  | 0.232 |  |  |  |  | 
28 | SLC44A2 isoform 2 (UniProt Q8IWA5) | 0.084 | -0.033 |  | 0.05 | 0.038 |  | -0.029 | -0.027 | -0.012 | -0.024
29 | SNX2 isoform 2 (UniProt O60749) | 0 |  | -0.003 | 0.484 | -0.026 | -0.144 |  |  | -0.054 | -0.039
30 | TCOF1 isoform 6 (UniProt Q13428) | 0.148 | -0.078 |  |  | 0.146 |  | 0.545 | -0.024 | 0.008 | -0.105
31 | STK17B (UniProt O94768) |  |  |  |  |  |  |  | 0.16 | 0.29 | 0.031
32 | SLC35B4 (UniProt Q969S0) | 0.018 |  |  | -0.061 | 0.062 |  | -0.002 | 0.077 | -0.01 | -0.064
33 | TM7SF2 (UniProt O76062) | 0.051 | 0.015 | -0.045 |  | 0.252 | 0.123 |  | 0.18 |  | 
34 | SLC46A1 (UniProt Q96NT5) |  |  |  |  | 0.056 |  |  | 0.011 |  | 
35 | SNRK (UniProt Q9NRH2) | -0.029 |  | 0.066 |  |  | 0.07 |  |  |  | 0.225
36 | SLC39A1 (UniProt Q9NY26) |  |  |  |  |  |  |  | -0.157 |  | 
37 | SYNE1 (UniProt Q8NF91) | -0.126 | -0.051 |  | 0.612 (active) | -0.045 |  | -0.044 | 0.199 | 0.047 | -0.17
38 | STK38L (UniProt Q9Y2H1) | -0.044 | 0.165 |  | -0.074 | -0.038 |  | 0.079 | -0.016 | 0.064 | 0.056
39 | SLC9A6 isoform 3 (UniProt Q92581) |  |  | -0.152 |  |  | -0.152 |  | -0.021 | 0.109 | 
40 | SPAG9 isoform 4 (UniProt O60271) | 0.184 | -0.025 |  |  | 0.174 |  | 0.028 | 0.021 | 0.176 | -0.038
41 | SSB (UniProt E7ERC4) |  |  |  |  | 0.264 |  | 0.283 |  |  | 
42 | THAP9 (UniProt Q9H5L6) |  | 0.017 |  |  |  |  | -0.463 |  | 0.121 | -0.065
43 | TAOK2 (UniProt Q9UL54) |  | 0.024 | 0.062 | 0.487 (active) |  | 0.051 | 0.007 | -0.363 |  | 0.08
44 | SPIRE1 (UniProt Q08AE8) |  | 0.013 |  | 0.31 | -0.011 |  | -0.062 | 0.185 | -0.014 | -0.025
45 | SLC8B1 (UniProt Q6J4K2) |  | 0.038 | -0.28 |  | -0.075 | -0.021 |  | 0.069 | -0.167 | -0.022
46 | TAF6L (UniProt Q9Y6J9) | -0.042 | 0.114 | -0.055 |  |  | -0.059 | 0.091 | 0.075 |  | 
47 | TBC1D2 (UniProt Q9BYX2) |  |  |  | 0.618 (active) |  |  | 0.11 |  |  | 
